Source: PubChem BioAssay (NCI)
The panel holds about 83,000 compounds, 20% with a hit somewhere; the sample as a whole holds those more often.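 Step 1: grow cells in 96-well plates. Step 2: add test compound at a single concentration. Step 3: incubate 48 h. Step 4: record percent growth.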 Unmarked numbers belong to inactive results. Calls of active or inactive are those of the source. The calls were made as follows: active = growth percent below 10; inactive = the rest.

Experiments:
Test in all cases: NCI-60 one-dose screen, 48 h (100 = growth as untreated, 0 = no growth, -100 = all killed)
DU-145 prostate = tested on: DU-145 prostate
K-562 leukemia = tested on: K-562 leukemia
MALME-3M melanoma = tested on: MALME-3M melanoma
MDA-MB-231 breast = tested on: MDA-MB-231 breast
RXF 393 renal = tested on: RXF 393 renal
SF-268 CNS = tested on: SF-268 CNS
SF-295 CNS = tested on: SF-295 CNS
SF-539 CNS = tested on: SF-539 CNS
UACC-257 melanoma = conditions: 10 µM unless noted
M14 melanoma = tested on: M14 melanoma
HCT-15 colon = tested on: HCT-15 colon
HT29 colon = tested on: HT29 colon
SNB-75 CNS = tested on: SNB-75 CNS
SNB-19 CNS = tested on: SNB-19 CNS
U251 CNS = conditions: 10 µM unless noted
PC-3 prostate = tested on: PC-3 prostate
SK-MEL-5 melanoma = tested on: SK-MEL-5 melanoma
UACC-62 melanoma = tested on: UACC-62 melanoma
LOX IMVI melanoma = tested on: LOX IMVI melanoma
SK-MEL-28 melanoma = tested on: SK-MEL-28 melanoma

O=C(Nc1cccc(Br)c1)Oc1cccc2cccnc12
growth (DU-145 prostate; 10 µM): 115% | growth (DU-145 prostate; 100 µM): 35.6% | growth (K-562 leukemia; 10 µM): 109% | growth (K-562 leukemia; 100 µM): 12.6% | growth (MALME-3M melanoma; 10 µM): 114% | growth (MALME-3M melanoma; 100 µM): 7.15% (active) | growth (MDA-MB-231 breast; 10 µM): 98.4% | growth (MDA-MB-231 breast; 100 µM): 15.1% | growth (RXF 393 renal; 10 µM): 106% | growth (RXF 393 renal; 100 µM): 55.6% | growth (SF-268 CNS; 10 µM): 107% | growth (SF-268 CNS; 100 µM): 20.9% | growth (SF-295 CNS; 10 µM): 97.4% | growth (SF-295 CNS; 100 µM): 9.21% (active) | growth (SF-539 CNS; 10 µM): 97.1% | growth (SF-539 CNS; 100 µM): 9.58% (active) | growth (UACC-257 melanoma): 7.41% [100 µM] (active) | growth (M14 melanoma; 10 µM): 99.4% | growth (M14 melanoma; 100 µM): 16% | growth (HCT-15 colon; 10 µM): 94.1% | growth (HCT-15 colon; 100 µM): 5.53% (active) | growth (HT29 colon; 10 µM): 92.1% | growth (HT29 colon; 100 µM): 57.8% | growth (SNB-75 CNS; 10 µM): 83.4% | growth (SNB-75 CNS; 100 µM): 41.6% | growth (SNB-19 CNS; 10 µM): 100% | growth (SNB-19 CNS; 100 µM): 48.7% | growth (U251 CNS): 21.1% [100 µM] | growth (PC-3 prostate; 10 µM): 92.9% | growth (PC-3 prostate; 100 µM): 11.7% | growth (SK-MEL-5 melanoma; 10 µM): 101% | growth (SK-MEL-5 melanoma; 100 µM): 2.15% (active) | growth (UACC-62 melanoma; 10 µM): 97.5% | growth (UACC-62 melanoma; 100 µM): 11.7% | growth (LOX IMVI melanoma; 10 µM): 102% | growth (LOX IMVI melanoma; 100 µM): -3.16% (active) | growth (SK-MEL-28 melanoma; 10 µM): 105% | growth (SK-MEL-28 melanoma; 100 µM): 48.2%

CN(C)C(=O)c1ccc(SC(=S)NCc2ccccc2)cc1
growth (DU-145 prostate; 10 µM): 111% | growth (DU-145 prostate; 100 µM): 10.1% | growth (K-562 leukemia; 10 µM): 82.6% | growth (K-562 leukemia; 100 µM): 3.9% (active) | growth (MALME-3M melanoma; 10 µM): 108% | growth (MALME-3M melanoma; 100 µM): -12.7% (active) | growth (MDA-MB-231 breast; 10 µM): 109% | growth (MDA-MB-231 breast; 100 µM): 13.3% | growth (RXF 393 renal; 10 µM): 108% | growth (RXF 393 renal; 100 µM): -72.4% (active) | growth (SF-268 CNS; 10 µM): 124% | growth (SF-268 CNS; 100 µM): 50.2% | growth (SF-295 CNS; 10 µM): 119% | growth (SF-295 CNS; 100 µM): 26.3% | growth (SF-539 CNS; 10 µM): 102% | growth (SF-539 CNS; 100 µM): -62.3% (active) | growth (UACC-257 melanoma): 18.4% [100 µM] | growth (M14 melanoma; 10 µM): 103% | growth (M14 melanoma; 100 µM): -42% (active) | growth (HCT-15 colon; 10 µM): 92.2% | growth (HCT-15 colon; 100 µM): -35.1% (active) | growth (HT29 colon; 10 µM): 107% | growth (HT29 colon; 100 µM): -62% (active) | growth (SNB-75 CNS; 10 µM): 110% | growth (SNB-75 CNS; 100 µM): 1.41% (active) | growth (SNB-19 CNS; 10 µM): 109% | growth (SNB-19 CNS; 100 µM): -0.973% (active) | growth (U251 CNS): 16.7% [100 µM] | growth (SK-MEL-5 melanoma; 10 µM): 102% | growth (SK-MEL-5 melanoma; 100 µM): -53.1% (active) | growth (UACC-62 melanoma; 10 µM): 103% | growth (UACC-62 melanoma; 100 µM): 1.05% (active) | growth (LOX IMVI melanoma; 10 µM unless noted): 87.5% | growth (SK-MEL-28 melanoma; 10 µM): 106% | growth (SK-MEL-28 melanoma; 100 µM): -34.8% (active)

Oc1ccc(/C=N/NC(=S)Nc2ccccc2)nc1
growth (DU-145 prostate; 10 µM unless noted): 12.3% | growth (K-562 leukemia; 10 µM unless noted): 14.1% | growth (MALME-3M melanoma; 10 µM unless noted): 14.4% | growth (MDA-MB-231 breast; 10 µM unless noted): 49.3% | growth (RXF 393 renal; 10 µM unless noted): 3.06% (active) | growth (SF-268 CNS; 10 µM unless noted): 18.7% | growth (SF-295 CNS; 10 µM unless noted): 25.3% | growth (SF-539 CNS; 10 µM unless noted): 1.01% (active) | growth (UACC-257 melanoma): 4.98% (active) | growth (M14 melanoma; 10 µM unless noted): -34.8% (active) | growth (HCT-15 colon; 10 µM unless noted): 24.8% | growth (HT29 colon; 10 µM unless noted): 34.6% | growth (SNB-75 CNS; 10 µM unless noted): 31.4% | growth (SNB-19 CNS; 10 µM unless noted): 42% | growth (U251 CNS): 14.7% | growth (PC-3 prostate; 10 µM unless noted): 23.3% | growth (SK-MEL-5 melanoma; 10 µM unless noted): -45.3% (active) | growth (UACC-62 melanoma; 10 µM unless noted): -9.22% (active) | growth (LOX IMVI melanoma; 10 µM unless noted): -18.7% (active) | growth (SK-MEL-28 melanoma; 10 µM unless noted): 43.1%

CCN1/C(=C\c2cc[n+](CC)c3ccccc23)C=Cc2ccccc21
growth (DU-145 prostate; 10 µM unless noted): 22.9% | growth (K-562 leukemia; 10 µM unless noted): 16.4% | growth (MALME-3M melanoma; 10 µM unless noted): 1.55% (active) | growth (MDA-MB-231 breast; 10 µM unless noted): 3.42% (active) | growth (RXF 393 renal; 10 µM unless noted): 16.4% | growth (SF-268 CNS; 10 µM unless noted): 26.3% | growth (SF-295 CNS; 10 µM unless noted): 0.16% (active) | growth (SF-539 CNS; 10 µM unless noted): 7.56% (active) | growth (UACC-257 melanoma): -1.1% (active) | growth (M14 melanoma; 10 µM unless noted): 10.5% | growth (HCT-15 colon; 10 µM unless noted): 29.7% | growth (HT29 colon; 10 µM unless noted): 8.56% (active) | growth (SNB-75 CNS; 10 µM unless noted): 14.3% | growth (SNB-19 CNS; 10 µM unless noted): 17.1% | growth (U251 CNS): 17% | growth (PC-3 prostate; 10 µM unless noted): 11.4% | growth (SK-MEL-5 melanoma; 10 µM unless noted): -74.4% (active) | growth (UACC-62 melanoma; 10 µM unless noted): -21.4% (active) | growth (LOX IMVI melanoma; 10 µM unless noted): 4.04% (active) | growth (SK-MEL-28 melanoma; 10 µM unless noted): 3% (active)

CCCCCCCCCCCCCCCC[N+](C)(CCO)Cc1cnc[nH]1 (stereo not drawn)
growth (DU-145 prostate; 10 µM unless noted): -32% (active) | growth (K-562 leukemia; 10 µM unless noted): -61.6% (active) | growth (MALME-3M melanoma; 10 µM unless noted): -3.54% (active) | growth (MDA-MB-231 breast; 10 µM unless noted): -54.9% (active) | growth (RXF 393 renal; 10 µM unless noted): -44.7% (active) | growth (SF-268 CNS; 10 µM unless noted): -66.1% (active) | growth (SF-295 CNS; 10 µM unless noted): -31.7% (active) | growth (SF-539 CNS; 10 µM unless noted): -54.3% (active) | growth (UACC-257 melanoma): -34.5% (active) | growth (M14 melanoma; 10 µM unless noted): -41.9% (active) | growth (HCT-15 colon; 10 µM unless noted): 23.5% | growth (HT29 colon; 10 µM unless noted): -58.8% (active) | growth (SNB-75 CNS; 10 µM unless noted): -86.6% (active) | growth (SNB-19 CNS; 10 µM unless noted): -98.8% (active) | growth (U251 CNS): -86.5% (active) | growth (PC-3 prostate; 10 µM unless noted): -37.5% (active) | growth (SK-MEL-5 melanoma; 10 µM unless noted): -99.8% (active) | growth (UACC-62 melanoma; 10 µM unless noted): -76.4% (active) | growth (LOX IMVI melanoma; 10 µM unless noted): -79% (active) | growth (SK-MEL-28 melanoma; 10 µM unless noted): -43.2% (active)

NC(=S)N/N=C/c1ccc(Cl)s1
growth (DU-145 prostate; 10 µM unless noted): 106% | growth (K-562 leukemia; 10 µM unless noted): 99.5% | growth (MALME-3M melanoma; 10 µM unless noted): 104% | growth (MDA-MB-231 breast; 10 µM unless noted): 110% | growth (RXF 393 renal; 10 µM unless noted): 99.9% | growth (SF-268 CNS; 10 µM unless noted): 102% | growth (SF-295 CNS; 10 µM unless noted): 103% | growth (SF-539 CNS; 10 µM unless noted): 100% | growth (UACC-257 melanoma): 104% | growth (M14 melanoma; 10 µM unless noted): 105% | growth (HCT-15 colon; 10 µM unless noted): 101% | growth (HT29 colon; 10 µM unless noted): 108% | growth (SNB-75 CNS; 10 µM unless noted): 108% | growth (SNB-19 CNS; 10 µM unless noted): 101% | growth (U251 CNS): 101% | growth (PC-3 prostate; 10 µM unless noted): 101% | growth (SK-MEL-5 melanoma; 10 µM unless noted): 97.2% | growth (UACC-62 melanoma; 10 µM unless noted): 101% | growth (LOX IMVI melanoma; 10 µM unless noted): 101% | growth (SK-MEL-28 melanoma; 10 µM unless noted): 108%
